Assay results from PubChem BioAssay (Tox21).
Values joined by “and” are separate entries in the source; they are usually repeats but may differ in a detail not shown here. Equal entries are not always repeated. Records with an inconclusive call do not appear. A call without a number means that no potency is given here. Some structures have more than one record in an assay (separate samples or runs), and their calls can disagree. Active and inactive are the calls of the source. Unless noted, calls come from the whole dose curve; as a rule, active = well fitted curve in the direction sought with a large enough effect in the repeat runs; inconclusive = weak or mixed curves; inactive = no such curve, though single readings can be large; an effect the other way counts as inactive or inconclusive.

Key:
[1] = biological target: Thyrotropin receptor (Homo sapiens) (UniProt P16473); assay: qHTS assay to identify small molecule agonists of the thyroid stimulating hormone receptor (TSHR) signaling pathway (AID 1224843; calls by dose curve; note: nearly all actives have a fitted effect of over 45% in size; note: potency is the fitted concentration of half-maximal effect)
In short: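 HEK293/TSHR, 800 cells/well; cpd 30 min RT; add cAMP-d2 + anti-cAMP-cryptate, 1 h RT; fluorescence read on plate reader. 15-pt titration, n=3.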

[2] = qHTS assay to identify small molecule agonists of the hypoxia (HIF-1) signaling pathway - cell viability counter screen (AID 1224844; calls by dose curve; note: nearly all actives have a fitted effect of over 50% in size)
In short: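 Cytotoxicity was measured in parallel with the HRE-driven beta-lactamase readout: after 17 hrs of compound exposure at 37C, HRE-bla ME-180 cells received CellTiter-Glo and luminescence was recorded 30 min later.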

[3] = qHTS assay to identify small molecule agonists of H2AX (AID 1224845; active = well fitted activation curve with a large enough effect in the signal ratio in the repeat runs, not every such curve was filed as active; the % refers to the signal ratio)
In short: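 Wild-type CHO-K1 cells, plated overnight, exposed 3hr at 37C to 15 concentrations (0.76% DMSO final). Lysed, then HTRF anti-pH2AX (S139) cryptate and anti-H2AX-d2 antibodies, 24 hr room temperature; 665/620 nm emission read.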

[4] = qHTS assay to identify small molecule agonists of the hypoxia (HIF-1) signaling pathway (AID 1224846; active = well fitted activation curve with a large enough effect in the signal ratio in the repeat runs, not every such curve was filed as active; the % refers to the signal ratio)
In short: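 Compounds from the Tox21 10K library, dissolved in DMSO, are tested for induction of a hypoxia response element–controlled beta-lactamase reporter in ME-180 cells. Exposure lasts 17 hrs at 37C after a 5 hr settling period, followed by CCF4-AM FRET substrate.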

[5] = qHTS assay to identify small molecule agonists of H2AX - cell viability counter screen (AID 1224847; calls by dose curve; note: nearly all actives have a fitted effect of over 30% in size; note: potency is the fitted concentration of half-maximal effect)
In short: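 Cytotoxicity counter screen in wild-type CHO-K1 cells: a 3 hr compound treatment at 37C across 15 concentrations, followed by CellTiter-Glo luminescence to gauge viable cells.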

[6] = qHTS assay to identify small molecule antagonists of the estrogen related receptor (ERR) signaling pathway from Tox21 library (AID 1224848); note: nearly all actives have a fitted effect of over 50% in size
In short: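 Compounds dissolved in DMSO are pin-transferred onto ERR reporter cells (2,000 per well) that have settled for 6 h at 37 C. Plates then incubate 18 h at 37 C before ONE-Glo luciferase reagent and a luminescence read 30 min later.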

[7] = qHTS assay to identify small molecule agonists of the estrogen related receptor (ERR) signaling pathway from Tox21 library (AID 1224849; calls by dose curve; note: nearly all actives have a fitted effect of over 15% in size); settings: ERR reporter cell line, ONE-Glo luciferase, 18 h; at 92.4 µM (top of the series)
In short: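 Cells carrying the ERR reporter were plated and allowed to settle for 6 h, exposed to library compounds for 18 h at 37 C, then lysed with ONE-Glo and luminescence measured.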

[8] = qHTS RealTime-Glo MT Cell Viability Assay in HepG2 cells - 24 hour (AID 1224867); note: nearly all actives have a fitted effect of over 50% in size
In short: (§1)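 HepG2 cells (600/well) were dispensed with RealTime-Glo reagents, incubated 5 h at 37 °C, then treated with compounds in DMSO for up to 40 h. Nonlytic NanoLuc luminescence reflecting viable cells was read at each stated time point.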

[9] = qHTS RealTime-Glo MT Cell Viability Assay in HEK293 cells - 32 hour (AID 1224868); note: top concentration of the series differs between compounds; nearly all actives have a fitted effect of over 50% in size
In short: (§2)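 HEK293 cells seeded with NanoLuc/prosubstrate reagent, rested 5 h at 37 C, then dosed and kept at 37 C up to 40 h. Nonlytic real-time luminescence from viable cells read at 0, 8, 16, 24, 32 and 40 h.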

[10] = A CellTox Green Cytotoxicity Assay to monitor cytotoxicity in HEK293 cells - 0 hour (AID 1224869); note: nearly all actives have a fitted effect of over 50% in size
In short: (§3)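 Cells (HEK293, 600/well) and dye reagent are dispensed together. After 5 h at 37 C, 23 nL compound is pinned in. Plates stay at 37 C for 40 h with fluorescence read at 0h, 8h, 16h, 24h, 32h and 40h.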

[11] = qHTS RealTime-Glo MT Cell Viability Assay in HepG2 cells - 40 hour (AID 1224870); note: nearly all actives have a fitted effect of over 50% in size
In short: (§4)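 HepG2 cells (600/well) mixed with RealTime-Glo MT reagent, settled 5 h at 37 C/5% CO2 before compound addition. Nonlytic NanoLuc luminescence from viable-cell prosubstrate reduction read repeatedly during 40 h treatment at 37 C.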

[12] = A CellTox Green Cytotoxicity Assay to monitor cytotoxicity in HEK293 cells - 40 hour (AID 1224871); note: nearly all actives have a fitted effect of over 45% in size; note: potency is the fitted concentration of half-maximal effect
In short: as §3

[13] = qHTS RealTime-Glo MT Cell Viability Assay in HEK293 cells - 16 hour (AID 1224872)
In short: as §2

[14] = qHTS RealTime-Glo MT Cell Viability Assay in HEK293 cells - 40 hour (AID 1224874); settings: RealTime-Glo luminescence; max response: stronger effect = lower value; note: nearly all actives have a fitted effect of over 50% in size
In short: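 Real-time viability in HEK293: signal arises when living cells convert a prosubstrate for NanoLuc in the medium, so luminescence tracks viable cell number. Compound (23 nL, DMSO) added 5 h post-seeding; kinetic reads at 0–40 h, 37 C.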

[15] = A CellTox Green Cytotoxicity Assay to monitor cytotoxicity in HEK293 cells - 24 hour (AID 1224875); note: nearly all actives have a fitted effect of over 45% in size
In short: as §3

[16] = A CellTox Green Cytotoxicity Assay to monitor cytotoxicity in HepG2 cells - 16 hour (AID 1224876); note: nearly all actives have a fitted effect of over 45% in size
In short: (§5)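 Cells and non-lytic dye reagent are dispensed together (600 HepG2 cells/well) and incubated 5 h before DMSO compound transfer. Kinetic fluorescence is then recorded in the same wells during 40 h at 37 C.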

[17] = qHTS RealTime-Glo MT Cell Viability Assay in HepG2 cells - 32 hour (AID 1224877); note: nearly all actives have a fitted effect of over 55% in size
In short: as §1

[18] = A CellTox Green Cytotoxicity Assay to monitor cytotoxicity in HepG2 cells - 24 hour (AID 1224878); note: nearly all actives have a fitted effect of over 45% in size
In short: as §5

[19] = A CellTox Green Cytotoxicity Assay to monitor cytotoxicity in HepG2 cells - 40 hour (AID 1224879); note: nearly all actives have a fitted effect of over 40% in size; note: potency is the fitted concentration of half-maximal effect
In short: as §5

[20] = qHTS RealTime-Glo MT Cell Viability Assay in HepG2 cells - 8 hour (AID 1224873); note: nearly all actives have a fitted effect of over 55% in size
In short: as §4

Sequence of Thyrotropin receptor (Homo sapiens) (P16473 whole entry, looked up): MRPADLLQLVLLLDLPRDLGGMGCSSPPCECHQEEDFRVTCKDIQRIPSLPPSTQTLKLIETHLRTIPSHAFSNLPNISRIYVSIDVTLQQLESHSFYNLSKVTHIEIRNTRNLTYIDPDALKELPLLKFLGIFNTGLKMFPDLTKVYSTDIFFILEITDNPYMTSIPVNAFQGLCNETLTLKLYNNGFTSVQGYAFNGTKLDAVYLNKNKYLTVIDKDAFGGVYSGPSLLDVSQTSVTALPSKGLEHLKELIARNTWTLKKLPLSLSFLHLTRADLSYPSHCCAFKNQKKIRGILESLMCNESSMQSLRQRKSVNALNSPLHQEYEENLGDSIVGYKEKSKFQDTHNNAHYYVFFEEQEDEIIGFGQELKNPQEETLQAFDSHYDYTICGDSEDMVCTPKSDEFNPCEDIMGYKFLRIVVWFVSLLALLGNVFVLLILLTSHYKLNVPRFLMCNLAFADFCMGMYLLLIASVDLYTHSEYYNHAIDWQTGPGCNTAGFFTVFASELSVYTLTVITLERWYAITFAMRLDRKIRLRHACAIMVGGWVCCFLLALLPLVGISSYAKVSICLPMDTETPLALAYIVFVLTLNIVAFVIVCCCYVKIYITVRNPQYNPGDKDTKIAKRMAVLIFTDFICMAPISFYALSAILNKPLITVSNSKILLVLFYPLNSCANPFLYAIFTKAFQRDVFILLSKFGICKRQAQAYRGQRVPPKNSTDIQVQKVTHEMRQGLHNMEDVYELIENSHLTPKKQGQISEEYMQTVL

Row | Compound | Potency [1] | Potency [2] | Potency [3] | outcome [4] | Potency [5] | Potency [6] | activity change, positive = activation [7] | outcome [8] | Potency [9] | Potency [10] | outcome [11] | Potency [12] | outcome [13] | max response [14] | Potency [15] | Potency [16] | outcome [17] | Potency [18] | Potency [19] | outcome [20]
1 | Cc1ccc(N)cc1 | inactive | inactive | inactive | inactive | inactive | inactive | 14.9% (active) and 11.9% (inactive) | inactive | inactive | inactive | inactive | inactive | inactive | -16.7% (inactive) and 1.44% (inactive) and -0.523% (inactive) | inactive | inactive | inactive | inactive | inactive | 
2 | C=CCN=C=S | inactive | inactive | inactive | inactive | inactive | inactive |  | inactive |  | inactive | inactive | inactive | inactive | 17.8% (inactive) and 1.95% (inactive) | inactive |  | inactive | inactive | inactive | inactive
3 | Nc1ncc([N+](=O)[O-])s1 | inactive | inactive | inactive | inactive | inactive | inactive |  | inactive | inactive | inactive | inactive | inactive | inactive | 0.802% (inactive) and 3.01% (inactive) | inactive |  | inactive | inactive | inactive | 
4 | Nc1ccc([As](=O)(O)O)cc1 | inactive | inactive |  | inactive | inactive |  |  | inactive |  | inactive | inactive | inactive | inactive | 6.3% (inactive) and -4.26% (inactive) and 1.01% (inactive) | inactive | inactive | inactive | inactive | inactive | inactive
5 | NNc1ccccc1 | inactive | inactive |  | inactive | inactive |  |  | inactive |  | inactive | inactive | inactive | inactive | 3.45% (inactive) [middle of 5 runs] | inactive |  | inactive | inactive | inactive | inactive
6 | CC(C)(C)C(=O)CCl | inactive | inactive |  | inactive | inactive | inactive |  | inactive |  | inactive | inactive | inactive | inactive | 4.78% (inactive) and -0.671% (inactive) | inactive |  | inactive | inactive | inactive | inactive
7 | CSc1nnc(C(C)(C)C)c(=O)n1N | inactive | inactive | inactive | inactive | inactive |  |  | inactive |  | inactive | inactive | inactive | inactive | -23.1% (inactive) and -14.9% (inactive) | inactive | inactive | inactive | inactive | inactive | inactive
8 | C[C@]12CC[C@H](O)CC1=CC[C@@H]1[C@@H]2CC[C@]2(C)C(=O)CC[C@@H]12 | inactive | inactive | inactive |  | 89.8 µM (active) and inactive |  |  | inactive |  | inactive | inactive | inactive and 43.6 µM (active) | inactive | -15.5% (inactive) | inactive |  | inactive | inactive | 49 µM (active) and inactive | inactive
9 | Cc1ccccc1N | 1.08 µM (active) and inactive | inactive |  | inactive | inactive |  |  | inactive |  | inactive | inactive | inactive | inactive |  | inactive |  | inactive | inactive | inactive | inactive
10 | C=CC(=O)OCC(CC)CCCC (configuration not stated) | inactive | inactive |  | inactive | inactive | inactive |  | inactive | inactive | inactive | inactive | inactive | inactive | 13.3% (inactive) | inactive | inactive | inactive | inactive | inactive | 
11 | CC(=O)C1CCOC1=O (configuration not stated) | inactive | inactive |  | inactive | inactive |  |  | inactive | inactive | inactive | inactive | inactive | inactive | 3.16% (inactive) and 1.64% (inactive) | inactive | inactive | inactive | inactive | inactive | inactive
12 | CCOc1ccc(N)cc1 | inactive | inactive | inactive | inactive | inactive |  |  | inactive | inactive | inactive | inactive | inactive | inactive | 2.16% (inactive) and -1.88% (inactive) | inactive | inactive | inactive | inactive | inactive | inactive
13 | Nc1nc(N)nc(NC2CC2)n1 | inactive | inactive | inactive | inactive | inactive | inactive |  | inactive |  | inactive | inactive | inactive | inactive | -1.36% (inactive) and 9.96% (inactive) and -0.244% (inactive) | inactive | inactive | inactive | inactive | inactive | inactive
14 | CN1C(=O)CCS(=O)(=O)C1c1ccc(Cl)cc1 (configuration not stated) | inactive | inactive | inactive |  | inactive |  |  | inactive | inactive | inactive | inactive | inactive | inactive | 4.07% (inactive) and -0.966% (inactive) | inactive | inactive | inactive | inactive | inactive | 
